{"source": "PubChem BioAssay AID624330", "about": "(Southern Research Specialized Biocontainment Screening …, 2012)", "note": "Screen size: about 340,000 compounds; about 2,100 (0.62%) were called active.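 How the source made its calls: active means first-screen hits whose inhibition reached a set limit at any dose in the follow-up dose series; inconclusive means inhibition above the set first-screen limit but never retested; inactive means the rest.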 Not all results are given here. Measured potencies and affinities stand elsewhere.", "data": [{"biological_target": "Rac GTPase-activating protein 1 (Homo sapiens) (UniProt Q9H0H5)", "sequence (Q9H0H5 whole entry, looked up)": "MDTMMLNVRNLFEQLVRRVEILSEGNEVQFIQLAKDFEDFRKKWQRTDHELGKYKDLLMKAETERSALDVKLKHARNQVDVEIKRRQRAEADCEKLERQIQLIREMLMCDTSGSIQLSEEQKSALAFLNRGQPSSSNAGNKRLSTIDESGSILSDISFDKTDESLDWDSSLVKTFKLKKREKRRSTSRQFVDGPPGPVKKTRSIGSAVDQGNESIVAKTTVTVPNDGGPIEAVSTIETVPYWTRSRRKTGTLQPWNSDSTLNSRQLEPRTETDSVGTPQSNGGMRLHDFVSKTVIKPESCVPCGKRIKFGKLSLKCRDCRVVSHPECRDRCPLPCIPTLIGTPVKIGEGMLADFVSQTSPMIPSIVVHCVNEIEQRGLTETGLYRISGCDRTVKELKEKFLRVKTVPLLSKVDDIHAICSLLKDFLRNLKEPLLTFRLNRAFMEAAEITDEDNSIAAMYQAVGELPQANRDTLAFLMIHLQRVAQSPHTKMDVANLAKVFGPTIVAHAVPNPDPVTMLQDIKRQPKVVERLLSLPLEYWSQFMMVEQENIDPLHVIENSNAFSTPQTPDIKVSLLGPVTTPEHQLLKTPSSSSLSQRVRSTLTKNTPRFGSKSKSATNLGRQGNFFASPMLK", "assay": "MgcRacGAP GTPase-activating activity inhibitors, confirmation, biochemical, ADP Hunter fluorescence, primary and confirmatory (AID 624330);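 further: fluorescence reports GDP produced by GAP-driven GTP hydrolysis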", "conditions": "MgcRacGAP-stimulated Rac1 GTP hydrolysis, at 30 µM, stronger effect = higher value, GST-tagged Rac1 F28L mutant substrate", "values": [{"smiles": "O=C(Cn1c(-c2ccccc2)noc1=O)N1CCC(Cc2ccccc2)CC1", "inhibition": "5.27% (inactive)"}, {"smiles": "O=C(CNCc1ccccc1)Nc1cccc(Cl)c1Cl", "inhibition": "27.2% (inactive)"}, {"smiles": "CCCCCN(C(=O)CCC(=O)OCC(=O)c1c(C)cc(C)cc1C)c1c(N)n(CCCC)c(=O)[nH]c1=O", "inhibition": "3.32% (inactive)"}, {"smiles": "CCN(C(=O)c1c(N)cnn1C)c1ccccc1", "inhibition": "-2.97% (inactive)"}, {"smiles": "COc1ccc(N2CCN(C(=O)COC(=O)c3cccc(S(=O)(=O)Nc4cccc(C)c4)c3)CC2)cc1", "inhibition": "5.68% (inactive)"}, {"smiles": "CCOC(=O)c1oc2cc(C)cc(C)c2c1C", "inhibition": "4.4% (inactive)"}, {"smiles": "CCOC(=O)c1oc2cccc(O)c2c1C", "inhibition": "5.83% (inactive)"}, {"smiles": "Cc1ccc(-n2ncc3c2CC(C)(C)CC3NC(=O)c2c(C)noc2C)cc1", "note": "(stereo unspecified)", "inhibition": "5.31% (inactive)"}, {"smiles": "CC(=O)Nc1ccc(S(=O)(=O)Nc2cc(C)cn(Cc3ccccc3)c2=O)cc1", "inhibition": "3.18% (inactive)"}, {"smiles": "O=C(CN1CCN(S(=O)(=O)c2ccc3ccccc3c2)CC1)N1CCc2ccccc2C1", "inhibition": "10.7% (inactive)"}, {"smiles": "O=C(CN1CCN(S(=O)(=O)c2ccc(F)c(Cl)c2)CC1)N1CCc2ccccc2C1", "inhibition": "2.62% (inactive)"}, {"smiles": "COc1ccc(S(=O)(=O)N2CCN(CC(=O)N3CCc4ccccc4C3)CC2)cc1OC", "inhibition": "7.25% (inactive)"}, {"smiles": "O=C(CN1CCN(S(=O)(=O)c2cc(C(F)(F)F)ccc2Cl)CC1)N1CCc2ccccc2C1", "inhibition": "9.9% (inactive)"}, {"smiles": "Cc1cc(OCC(=O)NCC(c2ccc(F)cc2)N2CCOCC2)ccc1Cl", "note": "(stereo unspecified)", "inhibition": "3.16% (inactive)"}, {"smiles": "O=C(CCc1ccc(S(=O)(=O)N2CCOCC2)cc1)Oc1ccccc1", "inhibition": "8.54% (inactive)"}, {"smiles": "CCCCc1nc2ccccc2c(NC(=O)CNC(C)(C)C)c1CCC", "inhibition": "20.5% (inactive)"}, {"smiles": "CN1CCN(CC(=O)Nc2cc(N(C)C)nc3ccccc23)CC1", "inhibition": "27.1% (inactive)"}, {"smiles": "CN(C)c1cc(NC(=O)CN2CCOCC2)c2ccccc2n1", "inhibition": "0.97% (inactive)"}, {"smiles": "O=C(CN1CCCCC1)Nc1c2c(nc3ccccc13)N(c1ccccc1)CC2", "inhibition": "20.7% (inactive)"}, {"smiles": "CCCCc1nc2ccccc2c(NC(=O)CN2CCCC2)c1CCC", "inhibition": "28.9% (inactive)"}, {"smiles": "O=C(CN1CCCC1)Nc1c2c(nc3ccccc13)N(Cc1ccccc1)CC2", "inhibition": "3.93% (inactive)"}, {"smiles": "CCCn1c(=O)c(C(=O)NCC2CCCO2)c(O)c2ccccc21", "note": "(stereo unspecified)", "inhibition": "5.01% (inactive)"}, {"smiles": "O=C1c2ccccc2C(=O)N1CCCCNc1ccccc1", "inhibition": "-2.64% (inactive)"}, {"smiles": "COC(=O)c1sc2ncccc2c1OCc1ccc(Cl)cc1", "inhibition": "1.91% (inactive)"}, {"smiles": "N#C/C(=C\\c1ccc2c(c1)OCCO2)C(=O)NC1CCCCC1", "inhibition": "4% (inactive)"}, {"smiles": "C=CCOC(=O)COc1ccc2c(C)c(C)c(=O)oc2c1C", "inhibition": "-6.38% (inactive)"}]}]}
